Of roughly 7,900 targets only a part is listed; those with a hit were picked by preference. About 0.6% of all pairs of compound and target were hits. Values without a mark were called inactive.
Legend:
Assay in all cases: log2 fold change, soluble protein after heating vs DMSO (PISA); higher = thermal stabilisation; K562 cells, 10 uM, 30 min; active = over 0.2 and 3.5 SD of the protein, either way, in both replicates (recomputed)
IRAK-1-4 Inhibitor I = compound: C1COCCN1CCN2C3=CC=CC=C3N=C2NC(=O)C4=CC(=CC=C4)[N+](=O)[O-] [IRAK-1-4 Inhibitor I]
Procedure, shortened: (§1)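 Aliquots of K562 cells (2×10^6 cells/mL) treated with 10 μM compound for 30 min were heated for 3 min over 48°C-58°C. After pooling and extraction in PBS with 0.5% NP-40 at 4°C, soluble protein from a 21,000xg, 90 min spin was quantified by TMTpro 16plex LC-MS/MS with channel sums equalised. Thermal stability is expressed against control samples, from duplicates, as a log2 fold change.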

ibrutinib = compound: C=CC(=O)N1CCC[C@@H](n2nc(-c3ccc(Oc4ccccc4)cc3)c3c(N)ncnc32)C1 [ibrutinib]
Procedure, shortened: as §1

[1] = compound: CC(=O)c1cnc2ccc(-c3cc(Cl)c(O)c(Cl)c3)nc2c1N[C@H]1CC[C@H](CN(C)C)CC1
Procedure, shortened: as §1

ralimetinib = compound: CC(C)(C)Cn1c(N)nc2ccc(-c3[nH]c(C(C)(C)C)nc3-c3ccc(F)cc3)nc21 [ralimetinib]
Procedure, shortened: as §1

[2] = compound: CC(C)(O)CC(=O)NCCn1ccc2ncnc(Nc3ccc(Oc4cccc(C(F)(F)F)c4)c(Cl)c3)c21
Procedure, shortened: as §1

[3] = compound: CC(C)C[C@@H](C=O)NC(=O)[C@H](CC(C)C)NC(=O)[C@H](CC(C)C)NC(=O)OCc1ccccc1
Procedure, shortened: as §1

pinometostat = compound: CC(C)N(C[C@H]1O[C@@H](n2cnc3c(N)ncnc32)[C@H](O)[C@@H]1O)[C@H]1C[C@@H](CCc2nc3cc(C(C)(C)C)ccc3[nH]2)C1 [pinometostat]
Procedure, shortened: as §1

[4] = compound: CC1=C(C(CC(=O)N1)C2=CC=C(C=C2)C(F)(F)F)C(=O)NC3=C(C=C4C(=C3)C=NN4)F
Procedure, shortened: as §1

[5] = compound: CC1=C(C2=C(C=C1)C(=O)C3=CC=CC=C3N2CCCN)C
Procedure, shortened: as §1

[6] = compound: CC(C)C1=C2N=C(C=C(N2N=C1)NCC3=CC=CC=C3)NCCCCCCN
Procedure, shortened: as §1

Sequence of UniProt Q8N8J7 (Q8N8J7 whole entry, looked up): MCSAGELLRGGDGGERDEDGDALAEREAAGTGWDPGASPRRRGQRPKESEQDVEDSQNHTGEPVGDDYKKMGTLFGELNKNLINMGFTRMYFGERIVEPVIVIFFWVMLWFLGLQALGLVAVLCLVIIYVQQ
Sequence of UniProt P98173 (P98173 whole entry, looked up): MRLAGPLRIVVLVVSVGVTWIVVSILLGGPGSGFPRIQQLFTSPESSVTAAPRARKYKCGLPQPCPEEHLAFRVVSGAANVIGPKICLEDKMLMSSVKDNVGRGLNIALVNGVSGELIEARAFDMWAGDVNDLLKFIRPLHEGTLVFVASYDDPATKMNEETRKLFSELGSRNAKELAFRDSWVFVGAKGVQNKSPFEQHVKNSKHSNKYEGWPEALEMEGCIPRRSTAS
Sequence of UniProt Q8IYI6 (Q8IYI6 whole entry, looked up): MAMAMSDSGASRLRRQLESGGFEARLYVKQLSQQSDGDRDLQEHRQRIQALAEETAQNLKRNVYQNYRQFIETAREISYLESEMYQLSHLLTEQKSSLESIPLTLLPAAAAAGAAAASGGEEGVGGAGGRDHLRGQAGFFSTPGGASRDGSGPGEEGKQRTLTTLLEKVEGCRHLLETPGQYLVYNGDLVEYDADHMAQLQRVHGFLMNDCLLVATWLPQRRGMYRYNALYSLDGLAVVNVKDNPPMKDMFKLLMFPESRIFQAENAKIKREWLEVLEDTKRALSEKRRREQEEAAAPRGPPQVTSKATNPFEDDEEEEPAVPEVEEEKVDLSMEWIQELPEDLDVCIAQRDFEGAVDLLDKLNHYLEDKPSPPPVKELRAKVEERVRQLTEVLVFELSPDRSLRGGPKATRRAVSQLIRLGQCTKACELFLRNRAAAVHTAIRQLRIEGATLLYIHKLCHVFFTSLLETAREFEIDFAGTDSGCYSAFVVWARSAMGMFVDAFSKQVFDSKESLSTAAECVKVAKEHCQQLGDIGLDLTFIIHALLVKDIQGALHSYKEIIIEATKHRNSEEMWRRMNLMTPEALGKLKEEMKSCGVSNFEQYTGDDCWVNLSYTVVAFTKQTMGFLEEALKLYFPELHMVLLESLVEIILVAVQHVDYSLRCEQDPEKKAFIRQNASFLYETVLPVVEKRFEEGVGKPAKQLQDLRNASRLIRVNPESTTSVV
Sequence of UniProt Q07973 (Q07973 whole entry, looked up): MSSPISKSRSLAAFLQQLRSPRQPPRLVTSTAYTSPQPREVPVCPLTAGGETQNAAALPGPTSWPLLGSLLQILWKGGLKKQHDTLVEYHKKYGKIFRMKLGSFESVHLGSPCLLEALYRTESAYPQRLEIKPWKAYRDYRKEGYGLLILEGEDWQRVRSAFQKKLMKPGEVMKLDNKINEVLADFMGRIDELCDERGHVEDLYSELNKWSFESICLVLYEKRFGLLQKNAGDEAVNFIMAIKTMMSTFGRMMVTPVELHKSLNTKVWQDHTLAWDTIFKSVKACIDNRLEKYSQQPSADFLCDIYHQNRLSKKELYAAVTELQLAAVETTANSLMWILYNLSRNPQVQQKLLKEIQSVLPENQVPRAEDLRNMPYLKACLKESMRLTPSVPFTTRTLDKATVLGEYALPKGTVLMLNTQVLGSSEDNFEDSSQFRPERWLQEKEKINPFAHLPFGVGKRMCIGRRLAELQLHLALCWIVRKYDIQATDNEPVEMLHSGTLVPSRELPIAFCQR
Sequence of UniProt Q8N128 (Q8N128 whole entry, looked up): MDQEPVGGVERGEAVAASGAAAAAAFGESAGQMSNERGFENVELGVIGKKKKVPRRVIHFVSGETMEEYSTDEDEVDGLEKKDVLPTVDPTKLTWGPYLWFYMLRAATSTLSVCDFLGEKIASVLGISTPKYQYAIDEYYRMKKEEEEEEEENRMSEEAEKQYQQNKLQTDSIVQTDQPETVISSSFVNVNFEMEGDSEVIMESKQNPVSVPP
Sequence of UniProt Q9H773 (Q9H773 whole entry, looked up): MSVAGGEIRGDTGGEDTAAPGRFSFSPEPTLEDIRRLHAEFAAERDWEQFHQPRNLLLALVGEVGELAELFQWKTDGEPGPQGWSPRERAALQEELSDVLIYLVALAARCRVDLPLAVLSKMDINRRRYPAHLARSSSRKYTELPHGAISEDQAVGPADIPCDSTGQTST
Sequence of UniProt Q7Z2Z2 (Q7Z2Z2 whole entry, looked up): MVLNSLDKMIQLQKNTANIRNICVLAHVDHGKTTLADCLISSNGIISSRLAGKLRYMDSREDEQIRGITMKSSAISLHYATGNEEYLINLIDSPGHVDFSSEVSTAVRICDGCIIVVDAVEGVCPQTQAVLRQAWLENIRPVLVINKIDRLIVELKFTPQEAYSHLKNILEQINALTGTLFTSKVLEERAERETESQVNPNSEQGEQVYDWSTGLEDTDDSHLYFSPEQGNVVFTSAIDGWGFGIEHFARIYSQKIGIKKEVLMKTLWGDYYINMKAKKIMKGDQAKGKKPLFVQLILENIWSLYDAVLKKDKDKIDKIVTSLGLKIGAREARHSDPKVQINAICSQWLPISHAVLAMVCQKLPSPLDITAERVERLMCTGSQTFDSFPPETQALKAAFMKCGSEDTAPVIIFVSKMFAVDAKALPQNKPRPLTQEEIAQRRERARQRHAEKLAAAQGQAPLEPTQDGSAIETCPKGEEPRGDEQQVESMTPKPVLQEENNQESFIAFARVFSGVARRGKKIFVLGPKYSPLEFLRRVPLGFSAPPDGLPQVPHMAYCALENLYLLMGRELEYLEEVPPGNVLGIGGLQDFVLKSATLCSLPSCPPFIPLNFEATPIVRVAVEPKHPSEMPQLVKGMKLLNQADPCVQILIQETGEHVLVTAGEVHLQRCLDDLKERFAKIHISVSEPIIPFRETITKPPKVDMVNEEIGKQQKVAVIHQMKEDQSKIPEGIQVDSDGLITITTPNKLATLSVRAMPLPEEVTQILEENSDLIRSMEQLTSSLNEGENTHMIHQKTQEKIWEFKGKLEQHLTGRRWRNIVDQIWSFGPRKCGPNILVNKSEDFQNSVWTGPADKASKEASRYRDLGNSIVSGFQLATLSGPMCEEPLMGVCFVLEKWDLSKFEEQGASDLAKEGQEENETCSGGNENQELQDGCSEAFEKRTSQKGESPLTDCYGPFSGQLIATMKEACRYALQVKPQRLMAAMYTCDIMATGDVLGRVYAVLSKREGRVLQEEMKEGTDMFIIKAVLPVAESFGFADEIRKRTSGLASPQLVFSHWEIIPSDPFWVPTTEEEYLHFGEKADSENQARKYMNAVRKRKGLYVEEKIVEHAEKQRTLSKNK
Sequence of UniProt Q01780 (Q01780 whole entry, looked up): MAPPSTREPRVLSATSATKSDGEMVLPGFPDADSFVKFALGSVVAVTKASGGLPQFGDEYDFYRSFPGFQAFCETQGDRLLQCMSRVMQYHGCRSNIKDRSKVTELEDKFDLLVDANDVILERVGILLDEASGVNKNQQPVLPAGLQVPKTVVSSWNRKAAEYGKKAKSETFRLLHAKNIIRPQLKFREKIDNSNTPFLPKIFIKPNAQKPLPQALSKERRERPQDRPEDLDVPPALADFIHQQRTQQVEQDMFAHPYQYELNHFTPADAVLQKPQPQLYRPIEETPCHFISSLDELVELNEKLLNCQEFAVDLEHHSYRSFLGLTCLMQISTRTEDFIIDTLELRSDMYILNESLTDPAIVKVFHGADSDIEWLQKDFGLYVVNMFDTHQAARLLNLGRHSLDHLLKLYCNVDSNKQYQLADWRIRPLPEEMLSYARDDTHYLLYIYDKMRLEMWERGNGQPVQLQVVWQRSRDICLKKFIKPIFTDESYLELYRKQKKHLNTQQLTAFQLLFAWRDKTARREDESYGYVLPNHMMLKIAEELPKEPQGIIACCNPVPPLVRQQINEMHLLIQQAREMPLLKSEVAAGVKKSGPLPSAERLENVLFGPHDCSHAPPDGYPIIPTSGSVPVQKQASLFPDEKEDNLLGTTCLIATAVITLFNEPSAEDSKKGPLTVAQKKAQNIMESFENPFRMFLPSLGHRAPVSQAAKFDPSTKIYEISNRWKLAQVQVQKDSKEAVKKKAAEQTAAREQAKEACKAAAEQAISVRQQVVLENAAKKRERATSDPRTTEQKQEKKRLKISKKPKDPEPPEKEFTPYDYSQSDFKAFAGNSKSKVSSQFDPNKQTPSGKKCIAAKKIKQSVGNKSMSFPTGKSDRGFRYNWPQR
Sequence of UniProt P09668 (P09668 whole entry, looked up): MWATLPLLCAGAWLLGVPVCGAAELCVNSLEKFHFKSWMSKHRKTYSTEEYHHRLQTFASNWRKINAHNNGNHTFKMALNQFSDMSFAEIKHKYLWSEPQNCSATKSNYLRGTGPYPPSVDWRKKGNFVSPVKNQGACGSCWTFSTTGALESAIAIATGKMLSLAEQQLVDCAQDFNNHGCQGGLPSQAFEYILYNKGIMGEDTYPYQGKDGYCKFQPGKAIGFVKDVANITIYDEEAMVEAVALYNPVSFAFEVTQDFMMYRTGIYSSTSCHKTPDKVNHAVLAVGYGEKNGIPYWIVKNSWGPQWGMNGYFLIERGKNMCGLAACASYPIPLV
Sequence of UniProt Q9UK59 (Q9UK59 whole entry, looked up): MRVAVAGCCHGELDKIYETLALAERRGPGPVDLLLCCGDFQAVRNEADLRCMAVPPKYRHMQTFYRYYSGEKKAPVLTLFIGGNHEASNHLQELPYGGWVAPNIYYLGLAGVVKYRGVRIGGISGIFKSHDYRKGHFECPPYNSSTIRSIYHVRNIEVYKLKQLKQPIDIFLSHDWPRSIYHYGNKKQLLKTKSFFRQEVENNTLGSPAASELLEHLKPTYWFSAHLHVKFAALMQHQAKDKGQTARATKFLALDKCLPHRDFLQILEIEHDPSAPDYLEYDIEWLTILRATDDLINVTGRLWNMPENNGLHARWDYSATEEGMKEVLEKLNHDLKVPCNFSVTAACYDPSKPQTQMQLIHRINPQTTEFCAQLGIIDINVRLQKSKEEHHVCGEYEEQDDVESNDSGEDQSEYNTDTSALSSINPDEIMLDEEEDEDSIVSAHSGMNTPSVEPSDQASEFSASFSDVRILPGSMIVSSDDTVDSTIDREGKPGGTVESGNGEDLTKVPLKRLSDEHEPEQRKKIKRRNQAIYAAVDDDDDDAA

Target | log2 fold change (IRAK-1-4 Inhibitor I) | log2 fold change (ibrutinib) | log2 fold change [1] | log2 fold change (ralimetinib) | log2 fold change [2] | log2 fold change [3] | log2 fold change (pinometostat) | log2 fold change [4] | log2 fold change [5] | log2 fold change [6]
FAM118A (UniProt Q9NWS6) | -0.009 | 0.045 | -0.212 | -0.21 | -0.207 | -0.125 | -0.054 | -0.006 | 0.014 | 
ERCC2 (UniProt P18074) | -0.01 | 0.003 | -0.165 | 0.014 | 0.016 | 0.03 | 0.078 | 0.021 | -0.016 | -0.068
EGLN1 (UniProt Q9GZT9) | 0.016 | -0.054 | -0.027 | -0.034 | -0.01 | 0.018 | 0.045 | -0.002 | -0.029 | -0.083
ELMO1 (UniProt Q92556) | -0.022 | -0.176 |  | 0.069 | -0.091 | 0.761 (active) | -0.161 | 0.037 |  | -0.094
DNAH5 (UniProt Q8TE73) | 0.074 | 0.039 |  | 0.004 | 0.031 | 0.009 | 0.055 | -0.023 | 0.106 | -0.09
DCTPP1 (UniProt Q9H773) | 0.017 | 0.011 | 0.03 | 0.062 | -0.039 | -0.105 | -0.067 | 0.061 | 0.165 | 0.075
DNM2 isoform 4 (UniProt P50570) | 0.019 | -0.074 |  | 0.005 | -0.101 | -0.04 | -0.063 | 0.007 |  | -0.047
DHFR (UniProt P00374) | -0.065 | -0.008 | -0.06 | 0.192 | -0.044 | 0.083 | 0.255 | -0.114 | 0.2 | 0.101
FAM177A1 isoform 2 (UniProt Q8N128) | 0.042 | 0.038 | 0.033 | 0 | -0.242 | 0.029 | 0.081 | 0.062 | -0.019 | -0.245
DAXX (UniProt Q9UER7) | 0.13 | 0.091 | 0.008 | 0.218 |  | 0.088 | -0.049 | 0.078 | 0.078 | 0.243
DDX11 (UniProt Q96FC9) | 0.152 | 0.001 | -0.119 | -0.033 | -0.003 | 0.09 | -0.316 | -0.02 | 0.023 | 0.022
EFL1 (UniProt Q7Z2Z2) | 0.016 | -0.019 | -0.039 | -0.004 | -0.069 | 0.03 | 0.005 | -0.009 | -0.058 | -0.103
FAM114A2 (UniProt Q9NRY5) | 0.038 | -0.03 | 0.013 | -0.017 | -0.135 | 0.004 | 0.005 | -0.01 | -0.059 | -0.201
CYB561A3 isoform 2 (UniProt Q8NBI2) | 0.024 | 0.014 | 0.033 | -0.026 |  | -0.019 | -0.054 | -0.069 | -0.027 | -0.164
EIF2AK3 (UniProt Q9NZJ5) | -0.136 | 0.13 | -0.369 |  | -0.322 |  | -0.048 | -0.106 | 0.032 | 0.011
CYP24A1 (UniProt Q07973) | -0.162 | -0.044 | 0.187 | 0.412 |  | 0.31 | 0.276 | 0.083 | -0.089 | 0.069
EMD (UniProt P50402) | 0.039 | 0.009 | -0.021 | -0.004 | 0.028 | 0.034 | 0.013 | 0.021 | -0.042 | -0.114
FAM3A (UniProt P98173) | -0.028 | -0.011 | 0.028 | 0.023 | -0.028 | 0.047 | 0.007 | 0.018 | 0.088 | -0.07
DBR1 (UniProt Q9UK59) | -0.04 | 0.02 | -0.043 | 0.037 | 0.006 | -0.026 | -0.012 | 0.065 | 0.114 | 0.032
EIF3J isoform 2 (UniProt O75822) | 0.052 | 0.014 | -0.071 |  | -0.05 |  | -0.018 | 0.046 | 0.107 | 0.036
EXOSC10 (UniProt Q01780) | 0.165 | 0.033 | 0.026 | -0.261 | -0.01 | 0.247 | 0.059 |  | 0.076 | 0.213
EIF4G3 isoform 3 (UniProt O43432) | 0.012 | 0 | -0.074 | -0.003 |  | 0.017 | 0.079 | -0.227 | 0.03 | -0.079
DUS3L (UniProt Q96G46) | 0 | 0.008 | -0.031 | 0.042 | -0.043 | -0.055 | -0.022 | -0.001 | -0.005 | 0.062
FAM241A (UniProt Q8N8J7) | 0.011 | -0.094 | 0.063 | -0.019 |  | 0.004 | -0.029 | 0.059 | -0.008 | -0.008
DCAF6 isoform 3 (UniProt Q58WW2) | 0.025 | -0.004 | -0.018 | -0.022 | -0.022 | 0.023 | -0.004 | 0.015 | -0.034 | 0.056
CTSH (UniProt P09668) | 0.009 | 0.034 | 0.005 | 0.104 | 0.005 | -0.016 | -0.06 | 0.009 | -0.043 | -0.142
EXOC8 (UniProt Q8IYI6) | -0.094 | -0.001 | 0.014 | 0.049 | -0.128 | -0.032 | 0.051 | 0.026 | -0.002 | -0.317 (active)
DCAF16 (UniProt Q9NXF7) | -0.04 | 0.017 | 0.039 | 0.034 | -0.052 | 0.018 | 0.055 | -0.047 | -0.105 | -0.027

Source: the supplement of paper PMC10849652
